# Only some compounds are listed: those with a hit (about 13% of all), similar ones and a draw of the others.
# Pf growth 48h = P. falciparum growth inhibition at 48 hours (one generation); P. falciparum luciferase growth in erythrocytes, 48 h; Potency, µM (series often up to 28.7 µM), most hits filed as inhibitors; hit rate 5.9% among 310,000
#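 Firefly luciferase activity from engineered P. falciparum reports growth; inhibitors lower the luminescent signal. Cultures contained 2% hematocrit erythrocytes at 0.1% final parasitemia.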
# HCMV inh = blocks human cytomegalovirus replication | HFF cells, HCMV-luciferase reporter, 72 h; hits give low values | hit rate 4.5% among 410,000 | activity change, negative = inhibition, % at 57.5 µM | AID 1259415; in the data active = activity change below about -60%; inconclusive = no clear call, values can overlap the other calls; inactive = above about -39%
#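 Two compound doses tested in HFFs infected with HCMV-luciferase, MOI 1 PFU/cell, 72 h at 37C. Lysate luminescence read with OneGlo; data normalized against buffer-only and 10uM Salinomycin inhibitor controls.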
# Pf growth 96h = P. falciparum growth inhibition at 96 hour, primary screen for plastid delayed-death inhibitors. P. falciparum luciferase reporter growth, 96 h. Potency, µM (titrated, usually from 28.7 µM), actives largely listed as inhibitors. hit rate 6.9% among 320,000. AID 504834
#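 Readout is luminescence from an integrated firefly luciferase in P. falciparum. Red cells, 2% hematocrit and 0.05% parasitemia final, were cultured with compound through two parasite generations (96 hours) at 37 C, 5% CO2.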
# HCV inh = inhibitors of hepatitis C virus infection; Huh7.5.1 HCVcc-Cre infection, luciferase reporter, 44 h; Potency, µM (series often up to 41.8 µM), actives largely listed as inhibitors; hit rate 3.4% among 340,000
#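 A cell-based infection assay in which seeded cells (1,000 per well) receive test compound after 4 h, are inoculated with HCVcc-Cre at approximately 0.5 moi, and are incubated 44 h before luminescence detection.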
# Numbers stand for hits; – = inactive; ? = inconclusive; · = not tested or not shown. Unless noted, calls follow the shape of the dose curve; as a rule, active = well fitted inhibition curve with a large enough effect; inconclusive = small, poorly fitted or top-dose-only effect, or another doubt; inactive = no such curve, though single readings can be large or run the other way.
SMILES,Pf growth 48h,HCMV inh,Pf growth 96h,HCV inh
COc1ccc(CNC(=O)CSc2ncc3c(n2)-c2cc(Cl)ccc2N(C)S3(=O)=O)cc1,·,–,·,·
O=C(NCc1ccncc1)[C@@H]1CCCN1C(=O)[C@H]1CCCN1C(=O)c1cccc(Cl)c1,·,–,·,·
CCOc1ccc(OCC)c(NC(=O)c2cnn(-c3ccc(F)cc3)c2-n2cccc2)c1,·,–,·,·
Nc1nnc(P(c2ccccc2)c2ccccc2)s1,–,-64.5,–,–
CCCCOc1ccc(C(=O)N/C(=C\c2cccc([N+](=O)[O-])c2)C(=O)OC(C)C)cc1,0.59µM,–,0.47µM,–
N#Cc1c(NC(=O)/C=C/C(=O)O)sc2c1CCN(Cc1ccccc1)C2,–,–,10µM,–
CCc1ccccc1Nc1nn2c(=O)c3ccc(C(=O)NCc4cccs4)cc3nc2s1,9.3µM,?,8.3µM,·
COc1cc([C@H]2c3cc4c(cc3[C@@H](O[C@H]3O[C@H]5CO[C@@H](C)O[C@H]5[C@@H](O)[C@@H]3O)[C@@H]3COC(=O)[C@H]23)OCO4)cc(OC)c1O,13µM,·,13µM,·
O=C(NCc1ccccc1C(F)(F)F)c1cccc2c1C(=O)c1ccc(N3CCC(N4CCCCC4)CC3)cc1S2(=O)=O,·,-100,·,·
CCc1ccc(NC(=O)c2cc(CN3CCOCC3)on2)cc1,·,–,·,·
COC(=O)c1ccc(-n2c(C)cc(C(=O)CCl)c2C)cc1,?,-84,–,6.3µM
COC(=O)CC1C(=O)NCCN1C(=O)c1ccc2oc(C(C)C)nc2c1 (configuration not stated),–,–,15µM,–
COCCN(C(=O)CCC(=O)Nc1cc(C)on1)C(C(=O)NC(C)(C)C)c1ccccc1Cl (configuration not stated),–,-63,?,–
CCCCCn1c(=O)c(C(=O)NCCc2ccccc2)c(O)c2ccccc21,15µM,–,5.9µM,?
NC(=O)C1CCN(C(=O)c2ccccc2CCc2ccccc2)CC1,–,–,?,–
COc1ccc(C(=O)NCC(C)(C)N2CCOCC2)cc1S(=O)(=O)NCc1ccc(Cl)cc1,·,-67,·,?
COC(=O)CC(c1ccc(F)cc1)n1c(C)ccc1C (configuration not stated),?,?,13µM,–
COc1cccc(C(O)c2ncc(-c3ccccc3Cl)[nH]2)c1 (configuration not stated),·,–,·,·
C=CCN(C(=O)c1cccc(S(=O)(=O)N2CCN(C)CC2)c1)c1nc(-c2ccccc2)cs1,·,–,?,25.1µM
COc1cc(NC(=O)C2=CC(c3ccc(F)cc3)=NS(=O)(=O)N2C)cc(OC)c1OC,·,–,·,·
Cc1cccc(CNC(=O)C(=O)Nc2ccccc2C)c1,·,–,·,·
CCC(=O)Nc1cccc(C2=NN(c3ccccc3)C(c3ccc(OC)cc3)C2)c1 (configuration not stated),?,–,13µM,?
Cc1cccc2cc(CN(Cc3cccnc3)C(=S)NCCCN(C)C)c(=O)[nH]c12,?,–,?,–
COc1ccc(NC(=O)c2ccc(NC(=O)c3cccs3)cc2)cc1,–,–,–,?
Oc1c(C(c2ccc(Cl)cc2)N2CCCC2)sc2nc(-c3ccco3)nn12 (configuration not stated),·,–,·,·
SMILES,Pf growth 48h,HCMV inh,Pf growth 96h,HCV inh
COc1ccc(C(=O)NC2CCC(O)CC2)cc1S(=O)(=O)NCc1ccc(Cl)cc1 (configuration not stated),13µM,–,?,?
CC1CCN(S(=O)(=O)c2ccc3c(c2)N(CC(=O)NC(C)c2ccccc2)C(=O)CS3)CC1 (configuration not stated),·,–,·,·
Cc1cccc(-n2ccnc2SCC(=O)Nc2cc(C)on2)c1,–,–,10.4µM,–
CC(C)=CCC[C@](C)(O)C1CC=C(C)CC1 (some centres not stated),–,·,–,·
O=C(CN1C(=O)CSc2ccc(S(=O)(=O)N3CCCC3)cc21)NCc1ccc(Cl)cc1,·,–,·,·
O=C(CCSc1nc(-c2ccco2)cc(C(F)(F)F)n1)NCc1cccs1,?,–,?,10µM
CC(=O)CCSc1ncnc2sc(-c3ccccc3)cc12,–,-112,–,–
CCOc1ccc(NC(=O)C2Cc3ccccc3CN2S(=O)(=O)CC)cc1 (configuration not stated),?,–,?,–
COc1ccc(-n2nc(C(=O)NCC(=O)Nc3ccc(F)cc3)c3ccccc3c2=O)cc1,11.7µM,–,–,–
N#Cc1c(C(F)(F)F)cc(-c2ccccc2)nc1SCCN1CCOCC1,?,–,–,7.9µM
CCN(c1ccccc1)S(=O)(=O)c1ccc(NC(=O)c2cc(=O)c3ccc(C)c(C)c3o2)cc1,·,–,·,·
Cc1ccnc(NC(c2ccccc2)c2ccc3cccnc3c2O)c1 (configuration not stated),·,-78,·,13µM
Cc1cccc(Cn2c(SCc3ccc(C(=O)NC4CCCCC4)cc3)nc3cccnc32)c1,·,-83,·,·
Cc1ccsc1C(=O)N(Cc1nnc(-c2ccccc2Cl)o1)C1CC1,?,–,?,–
CN1c2ccc(Cl)cc2-c2nc(SCC(=O)NCc3ccc(F)cc3)ncc2S1(=O)=O,·,–,·,·
Cc1ccc(C)c(NC(=O)C2CCCN(S(=O)(=O)c3cccc4nsnc34)C2)c1 (configuration not stated),·,–,·,·
Cc1ccc(C(=O)Nc2nc3ccc(S(C)(=O)=O)cc3s2)cc1C,·,–,–,?
COc1ccc(-c2nc3scc(CCNC(=O)c4cccc(Br)c4)n3n2)cc1,·,–,·,·
Cc1cccc(Cn2c(CNS(=O)(=O)c3ccc(C(C)C)cc3)nc3cccnc32)c1,·,–,·,·
CN(C)c1ccc(C=Cc2ccnc3ccccc23)cc1N,·,–,·,·
CC(C)CSc1oc(-c2ccco2)nc1S(=O)(=O)c1ccc(Br)cc1,·,–,·,·
COC(=O)C1=C(c2ccc(F)cc2F)C[C@@H]2CC[C@H]1N2C(=O)NCCNC(C)=O,–,·,–,–
COc1ccc2c3n([n+]([O-])c2c1)CCN=C3c1ccc(Cl)cc1,–,–,–,–
CN(Cc1ccc(OC(F)F)cc1)C(=O)c1cccc(S(=O)(=O)N2CCN(c3ccccc3)CC2)c1,·,-62.9,·,5.01µM
CN1CCN(Cc2c(O)ccc3cc(Br)ccc23)CC1,–,-69,?,–
SMILES,Pf growth 48h,HCMV inh,Pf growth 96h,HCV inh
COC(=O)C1=C(c2ccc(F)cc2OCc2ccccc2)C[C@@H]2CC[C@H]1N2C(=O)NCCOc1ccc(OC)cc1,?,–,3.3µM,?
CC1CCCCN1Cc1ccc(-c2nn[nH]n2)cc1 (configuration not stated),–,–,?,–
Cc1ccccc1-n1nnnc1-c1ccccc1,–,–,–,–
CCN1CCc2c(OCC(=O)N3N=C(c4cccs4)CC3c3ccc(F)cc3)cccc2C1=O (configuration not stated),9.28µM,–,?,10µM
CCc1ccc(C2CC(=O)c3c([nH]c(C(=O)OC4CCCC4)c3C)C2)cc1 (configuration not stated),·,–,·,·
O=C(CC1N=C2c3ccccc3N=C(SCc3cccc(Cl)c3)N2C1=O)NCCc1ccccc1 (configuration not stated),·,–,·,·
COc1ccc2nc(N(Cc3cccnc3)C(=O)CCc3ccccc3)sc2c1,·,–,·,·
COc1ccc(NC(=O)CCC(=O)N/N=C/c2ccc([N+](=O)[O-])s2)cc1,7.4µM,–,?,?
COc1ccc(C(=O)NC(=S)Nc2ccccc2N2CCCCC2)cc1[N+](=O)[O-],–,–,?,12.6µM
CCCC[N+]12CCC(CC1)C(=C(c1ccccc1)c1ccccc1)C2,1.3µM,–,0.74µM,–
Cc1ccc(C(=O)NNC(=O)c2ccoc2C)s1,–,-98,–,–
COc1cccc(N2CCN(C(=O)c3c4c(nc5ccccc35)C(=O)N(C3CCCCC3)C4)CC2)c1,·,–,·,·
CC(C)(C#CC(=O)O)OOC(c1ccccc1)(c1ccccc1)c1ccccc1,12µM,–,8.3µM,–

# Bioassay records (PubChem)
